Data on 13 compounds can be found in PubChem BioAssay (NCATS).

Results filed as inconclusive are left out. Calls of active or inactive are those of the source. Calls follow the shape of the dose curve; as a rule, active = well fitted activation curve with a large enough effect; inconclusive = small, poorly fitted or top-dose-only effect; inactive = no such curve, though single readings can be large or run the other way.

This assay deals with Cellular tumor antigen p53 (Homo sapiens) (UniProt P04637). Kind of assay: Primary qHTS for small molecule compounds that upregulate eGFP-tagged delta133p53alpha (in N-terminal) cells. (AID 2060322).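 Also: cells pre-induced with doxycycline then dosed without doxycycline; series mostly up to about 56 µM; 0% = DMSO vehicle and 100% = reference activator; nearly all actives have a fitted effect of over 75% in size.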 The settings on record: NCI-H358 eGFP-delta133p53alpha fluorescence, 24 h; activation: stronger effect = higher value. In a few lines: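 NCI-H358 cells pre-induced 24 h with 10 ng/ml doxycycline for eGFP-delta133p53alpha, plated dox-free and exposed 24 h at 37C to titrated compounds. Fixed, Hoechst-stained; gated GFP peak intensity by laser scanning cytometry, normalized to DMSO (0%) and 57.5 uM 5-azacytidine (100%).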
Sequence of Cellular tumor antigen p53 (Homo sapiens) (P04637 whole entry, looked up): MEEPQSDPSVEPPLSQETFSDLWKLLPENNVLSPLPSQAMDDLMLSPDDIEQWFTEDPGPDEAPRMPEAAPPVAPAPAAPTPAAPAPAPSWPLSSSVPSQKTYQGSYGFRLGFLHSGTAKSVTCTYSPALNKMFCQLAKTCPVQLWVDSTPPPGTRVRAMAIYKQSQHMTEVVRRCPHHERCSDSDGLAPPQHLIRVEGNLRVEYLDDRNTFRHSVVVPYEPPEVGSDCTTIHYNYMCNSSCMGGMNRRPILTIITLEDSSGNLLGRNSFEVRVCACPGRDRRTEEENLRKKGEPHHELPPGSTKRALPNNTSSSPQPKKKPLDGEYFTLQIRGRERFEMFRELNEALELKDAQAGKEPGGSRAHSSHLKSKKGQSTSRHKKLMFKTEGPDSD
(Quantitative high-throughput screening tests each substance at several concentrations.)
In the case of `CC(C(=O)Nc1cc(C#N)ccc1CCCC(=O)O)c1ccc(F)c2ccccc12` (stereo not drawn), the activation is 17.9% (inactive). Take `C/C(=C\CCC1(C)C2CC3C(C2)C31C)C(=O)O` (stereo not drawn): the activation was 5.36% (inactive).

For the compound `CCC(C)/C=C(C)/C=C/C1=CC2=C(Cl)C(=O)C(C)(OC(C)=O)C(=O)C2=CN1C1CCCCN(C(CCC(N)=O)C(=O)O)C1=O` (stereo not drawn), the activation was 2.68% (inactive). Regarding `Cc1ccc(N2CCN(S(=O)(=O)N3CCCCC3)CC2)c(C)c1`, the activation is 17.9% (inactive). As for `CCC(C)C1NC(=O)C(Cc2ccccc2)NC(=O)C(CCCCCC(=O)C(O)CO)NC(=O)C2CCCCN2C1=O` (stereo not drawn), the figure is -9.92% (inactive); as for `COc1ccc(C2(O)CCC(N3CC[C@@H](NC(=O)CNC(=O)c4cccc(C(F)(F)F)c4)C3)CC2)cn1` (stereo partly drawn), 19.6% (inactive). Take `CC(C)=CCCC1(C)C=Cc2c(c(C)cc3c2[nH]c2ccccc23)O1` (stereo not drawn): the activation was 2.29% (inactive).

Regarding `CC(=O)c1c(O)cc2c(c1C)C(=O)CC(O)C2` (stereo not drawn), the activation was -14.5% (inactive). With `CC(O)C(C)n1ncn(-c2ccc(N3CCN(c4ccc(OCC5COC(Cn6cncn6)(c6ccc(Cl)cc6Cl)O5)cc4)CC3)cc2)c1=O` (stereo not drawn), the activation was -5.67% (inactive). Then `CC1(C)CC[C@]2(C(=O)O[C@@H]3O[C@H](CO)[C@@H](O)[C@H](O)[C@H]3O)CC[C@]3(C)C(=CCC4[C@@]5(C)C[C@H](O)[C@H](O[C@@H]6OC[C@@H](O)[C@H](O)[C@H]6O)[C@@](C)(CO)C5CC[C@]43C)C2C1` (stereo partly drawn), with 11.6% (inactive); and `CC(C)=CCC[C@](C)(O)[C@H]1CC[C@]2(C)[C@@H]1[C@H](O)CC1[C@@]3(C)CC[C@H](O)C(C)(C)C3[C@@H](O[C@@H]3O[C@H](CO)[C@@H](O)[C@H](O)[C@H]3O[C@@H]3OC[C@@H](O)[C@H](O)[C@H]3O)C[C@]12C` (stereo partly drawn), with -16.8% (inactive). Consider `CC#C[C@@H](CC(=O)O)c1ccc(OCc2ccc(CN3CCC4(C=Cc5ccccc54)CC3)s2)cc1`, for which the activation is 4.46% (inactive). Then `COC(=O)c1cc(OC)cc(OC)c1C(=O)c1c(OC)cc2c(c1O)C1CCCC(C)(O2)O1` (stereo not drawn), with 14.5% (inactive).
